Measured values reported in PubChem BioAssay.
Active and inactive are the calls of the source.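 The calls were made as follows, unless noted: active = inhibition above 20% together with a positive visual image hit; inconclusive = visual image hit but inhibition not above 20%; inactive = no visual image hit.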

Experiment: inhibitors of TNFa-induced NFkB p65 translocation, primary screen, imaging, HUVEC, MLSMR starter and 10KST1 sets (AID 438);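 also: compound added about 3h40 before a 20 min TNFalpha stimulation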;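 as to inhibition: signal is the nuclear over cytoplasmic p65 intensity ratio per well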
Conditions: HUVEC TNFa-induced p65 nuclear translocation; cell count: measured here: nuclei count (cytotoxicity indicator), at 2.08 µM; inhibition: at 2 µM, stronger effect = higher value, 0% TNFa-plus-vehicle, 100% no-TNFa wells
With `CCN1CCc2c(C#N)c(N3CCCCC3)nc(N3CCOCC3)c2C1` the cell count was 567 and the inhibition was -7.1% (inactive). With `CC(NC(=O)Nc1nnc(C(F)(F)F)s1)(C(F)(F)F)C(F)(F)F` the inhibition was 3.6% (inactive) and the cell count was 640. With `O=c1[nH]c2sc3c(c2c(=O)n1Cc1ccccc1)CCC3` the inhibition was -2.5% (inactive) and the cell count was 602. For `CC1(C)Cc2c(C#N)c(OCC(=O)c3ccccc3)nc(-c3ccoc3)c2CO1`, the cell count was 547 and the inhibition was -9.6% (inactive). For `O=c1[nH]c2cnccc2n1-c1ccccc1`, the cell count was 546 and the inhibition was 1.5% (inactive). In the case of `O=C(c1cc(N2CCCCC2)nc2ccccc12)N1CCOCC1`, the cell count is reported as 627 and the inhibition is reported as 3.5% (inactive). In the case of `CC(C)(C)NC(=O)/C=N/O`, the inhibition is reported as -13.4% (inactive) and the cell count is reported as 637. With `COc1cc(N2CCCC2)c(OC)cc1/C=c1/sc2nc3ccccc3n2c1=O` the inhibition was -8.5% (inactive) and the cell count was 499. In the case of `COc1cccc(C(=O)OC2CCCN(C)C2)c1` (stereo not given), the cell count is reported as 524 and the inhibition is reported as 1.2% (inactive). In the case of `N#Cc1nc(-c2cccs2)oc1NCc1ccccc1Cl`, the cell count is reported as 657 and the inhibition is reported as 3.4% (inactive). For `Cc1cc(=O)oc(C)c1C(=O)n1nc(C)c2c1C[C@@H]1[C@H]2C1(C)C`, the inhibition was -3.8% (inactive) and the cell count was 553. With `Brc1ccc2c(c1)CNc1c(ncnc1N1CCOCC1)O2` the cell count was 521 and the inhibition was -0.7% (inactive). With `CCOC(=O)NC1(C(F)(F)F)C(=O)NC(C)=C1C#N` (stereo not given) the inhibition was 3.7% (inactive) and the cell count was 377. In the case of `COCc1n[nH]c(=S)n1-c1cccc2ccccc12`, the inhibition is reported as -1.3% (inactive) and the cell count is reported as 533. For `OC1(C2(O)CC(c3ccccc3)ON2)CCCCC1` (stereo not given), the inhibition was 6.2% (inactive) and the cell count was 713. In the case of `CC(C)Cc1nc(N2CCN(C(=O)Cc3ccccc3)CC2)c(C#N)c2c1COC(C)(C)C2`, the cell count is reported as 601 and the inhibition is reported as -8.9% (inactive). In the case of `CCCCCNc1nc(N2CCCC2)c2c(c1C#N)CCN(C)C2`, the inhibition is reported as 8.1% (inactive) and the cell count is reported as 596. For `O=c1c(-c2ccc(Cl)cc2)[n+]([O-])c2ccccc2n1O`, the cell count was 517 and the inhibition was -16.1% (inactive). With `COc1ccccc1C1/C(=C(/O)c2ccc(OC(C)C)cc2)C(=O)C(=O)N1c1cc(C)on1` (stereo not given) the inhibition was -8.5% (inactive) and the cell count was 437. In the case of `Cc1ccc(CNc2oc(COc3ccccc3Cl)nc2C#N)cc1`, the cell count is reported as 402 and the inhibition is reported as -2.8% (inactive). For `COc1ccc(/C(O)=C2\C(=O)C(=O)N(CCN(C)C)C2c2cccc(OC)c2OC)cc1Cl` (stereo not given), the cell count was 629 and the inhibition was -9.8% (inactive). With `CCC(=O)Nc1nc2ccccc2n1CCN(C)C` the inhibition was 4.1% (inactive) and the cell count was 551. With `CCCC(C)n1[nH]c(=O)cc1N` (stereo not given) the cell count was 395 and the inhibition was -2.2% (inactive). In the case of `CCN(CC)CCOC(=O)c1c(C)n(C)c2ccc(OC)cc12`, the cell count is reported as 669 and the inhibition is reported as -3.7% (inactive). In the case of `CN(C)CCCn1c(NC(=O)C2CCCCC2)nc2ccccc21`, the inhibition is reported as 9.7% (inactive) and the cell count is reported as 672. In the case of `COc1ccccc1NC(=O)CSc1nnc(-c2ccc(NC(C)=O)cc2)n1C`, the cell count is reported as 661 and the inhibition is reported as -6% (inactive). With `O=C(Nc1ccc(N2CCN(C(=O)c3ccccc3)CC2)c(Cl)c1)c1ccc(Br)o1` the cell count was 435 and the inhibition was -6.8% (inactive). For `Cc1nc2c(o1)CCc1ccccc1C2N1CCN(C)CC1` (stereo not given), the inhibition was 1.3% (inactive) and the cell count was 557. For `CN(CCNC(=O)c1ccc(/C=N/O)nc1)Cc1ccccc1`, the cell count was 620 and the inhibition was -9.1% (inactive). For `O=C1C=C(N2CCN(C3=CC(=O)CCC3)CC2)CCC1`, the inhibition was -0.4% (inactive) and the cell count was 493. In the case of `Nc1nc2n(n1)C(c1cccs1)CC(c1ccc(F)cc1)N2` (stereo not given), the cell count is reported as 385 and the inhibition is reported as 5.4% (inactive). With `CC(=O)/C=C(\C)NCCNc1c(F)c(F)c(CO)c(F)c1F` the inhibition was -4.3% (inactive) and the cell count was 570. In the case of `CC1(C)Cc2nc3sc4c(N(CCO)CCO)ncnc4c3cc2CO1`, the inhibition is reported as -7.2% (inactive) and the cell count is reported as 383. With `COC(=O)c1ccc(CN(C(C)=O)c2ccccc2)o1` the cell count was 547 and the inhibition was 0.8% (inactive). In the case of `O=C(c1ccc(=O)oc1)N1CCN(C(c2ccccc2)c2ccccc2)CC1`, the cell count is reported as 630 and the inhibition is reported as -3.2% (inactive). With `Cc1ccc(-n2c(SCC(=O)NCc3ccco3)nc3nc4c(cc3c2=O)COC(C)(C)C4)cc1` the cell count was 518 and the inhibition was -21.3% (inactive). For `Cc1cc(=O)[nH]c(COc2ccccc2)n1`, the cell count was 687 and the inhibition was -9.9% (inactive). In the case of `N#Cc1nc(COc2ccccc2F)oc1NCCCn1ccnc1`, the cell count is reported as 465 and the inhibition is reported as -4% (inactive). In the case of `COC(=O)c1ccc(C2/C(=C(\O)c3ccc4c(c3)OCCO4)C(=O)C(=O)N2CCCN(C)C)cc1` (stereo not given), the inhibition is reported as -2.2% (inactive) and the cell count is reported as 366. For `COc1ccc(C(=O)c2oc3nc(C)cc(C)c3c2N)cc1`, the inhibition was 3.1% (inactive) and the cell count was 400.

Experiment: inhibitors of E-selectin induction by TNFa, primary screen, imaging, HUVEC, immunofluorescence, MLSMR starter and 10KST1 sets (AID 487;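 active = visually confirmed hit in the image check and inhibition above 20%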;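 as to inhibition: signal is fraction of cell area covered by stained E-selectin grains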;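 as to nuclei count: 100% = median nuclei count of all wells on the same plate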)
Conditions: HUVEC TNFalpha-induced E-selectin immunofluorescence imaging, at 2 µM; inhibition: stronger effect = higher value; nuclei count: measured here: cell number, toxicity
In the case of `CCN1CCc2c(C#N)c(N3CCCCC3)nc(N3CCOCC3)c2C1`, the nuclei count is reported as 149% and the inhibition is reported as -95.8% (inactive). In the case of `CC(NC(=O)Nc1nnc(C(F)(F)F)s1)(C(F)(F)F)C(F)(F)F`, the nuclei count is reported as 149% and the inhibition is reported as -157% (inactive). For `O=c1[nH]c2sc3c(c2c(=O)n1Cc1ccccc1)CCC3`, the inhibition was -99.8% (inactive) and the nuclei count was 146%. In the case of `CC1(C)Cc2c(C#N)c(OCC(=O)c3ccccc3)nc(-c3ccoc3)c2CO1`, the inhibition is reported as 14.2% (inactive) and the nuclei count is reported as 98.1%. With `O=c1[nH]c2cnccc2n1-c1ccccc1` the nuclei count was 162% and the inhibition was -390% (inactive). In the case of `O=C(c1cc(N2CCCCC2)nc2ccccc12)N1CCOCC1`, the nuclei count is reported as 159% and the inhibition is reported as -37.7% (inactive). For `CC(C)(C)NC(=O)/C=N/O`, the inhibition was -71.6% (inactive) and the nuclei count was 166%. For `COc1cc(N2CCCC2)c(OC)cc1/C=c1/sc2nc3ccccc3n2c1=O`, the inhibition was -137% (inactive) and the nuclei count was 155%. For `COc1cccc(C(=O)OC2CCCN(C)C2)c1` (stereo not given), the nuclei count was 141% and the inhibition was -39.2% (inactive). For `N#Cc1nc(-c2cccs2)oc1NCc1ccccc1Cl`, the nuclei count was 107% and the inhibition was -84% (inactive). In the case of `Cc1cc(=O)oc(C)c1C(=O)n1nc(C)c2c1C[C@@H]1[C@H]2C1(C)C`, the inhibition is reported as -44.9% (inactive) and the nuclei count is reported as 176%. With `Brc1ccc2c(c1)CNc1c(ncnc1N1CCOCC1)O2` the inhibition was 2% (inactive) and the nuclei count was 90%. In the case of `CCOC(=O)NC1(C(F)(F)F)C(=O)NC(C)=C1C#N` (stereo not given), the nuclei count is reported as 129% and the inhibition is reported as 5.5% (inactive). With `COCc1n[nH]c(=S)n1-c1cccc2ccccc12` the inhibition was -25.8% (inactive) and the nuclei count was 173%. For `OC1(C2(O)CC(c3ccccc3)ON2)CCCCC1` (stereo not given), the inhibition was -8.5% (inactive) and the nuclei count was 141%. In the case of `CC(C)Cc1nc(N2CCN(C(=O)Cc3ccccc3)CC2)c(C#N)c2c1COC(C)(C)C2`, the inhibition is reported as -80.2% (inactive) and the nuclei count is reported as 153%. With `CCCCCNc1nc(N2CCCC2)c2c(c1C#N)CCN(C)C2` the nuclei count was 146% and the inhibition was -52.3% (inactive). For `O=c1c(-c2ccc(Cl)cc2)[n+]([O-])c2ccccc2n1O`, the nuclei count was 170% and the inhibition was -12.5% (inactive). With `COc1ccccc1C1/C(=C(/O)c2ccc(OC(C)C)cc2)C(=O)C(=O)N1c1cc(C)on1` (stereo not given) the inhibition was -118% (inactive) and the nuclei count was 148%. With `Cc1ccc(CNc2oc(COc3ccccc3Cl)nc2C#N)cc1` the inhibition was -40.3% (inactive) and the nuclei count was 82.6%. With `COc1ccc(/C(O)=C2\C(=O)C(=O)N(CCN(C)C)C2c2cccc(OC)c2OC)cc1Cl` (stereo not given) the inhibition was -43.6% (inactive) and the nuclei count was 170%. For `CCC(=O)Nc1nc2ccccc2n1CCN(C)C`, the inhibition was -371% (inactive) and the nuclei count was 131%. For `CCCC(C)n1[nH]c(=O)cc1N` (stereo not given), the nuclei count was 137% and the inhibition was -101% (inactive). With `CCN(CC)CCOC(=O)c1c(C)n(C)c2ccc(OC)cc12` the inhibition was -50.2% (inactive) and the nuclei count was 150%. In the case of `CN(C)CCCn1c(NC(=O)C2CCCCC2)nc2ccccc21`, the inhibition is reported as -32.4% (inactive) and the nuclei count is reported as 112%. For `COc1ccccc1NC(=O)CSc1nnc(-c2ccc(NC(C)=O)cc2)n1C`, the inhibition was -36.2% (inactive) and the nuclei count was 198%. In the case of `O=C(Nc1ccc(N2CCN(C(=O)c3ccccc3)CC2)c(Cl)c1)c1ccc(Br)o1`, the nuclei count is reported as 143% and the inhibition is reported as -72.9% (inactive). For `Cc1nc2c(o1)CCc1ccccc1C2N1CCN(C)CC1` (stereo not given), the nuclei count was 103% and the inhibition was -37.3% (inactive). For `CN(CCNC(=O)c1ccc(/C=N/O)nc1)Cc1ccccc1`, the nuclei count was 182% and the inhibition was -41% (inactive). For `O=C1C=C(N2CCN(C3=CC(=O)CCC3)CC2)CCC1`, the inhibition was 4.1% (inactive) and the nuclei count was 100%. With `Nc1nc2n(n1)C(c1cccs1)CC(c1ccc(F)cc1)N2` (stereo not given) the nuclei count was 141% and the inhibition was -40.7% (inactive). In the case of `CC(=O)/C=C(\C)NCCNc1c(F)c(F)c(CO)c(F)c1F`, the nuclei count is reported as 145% and the inhibition is reported as -22.3% (inactive). With `CC1(C)Cc2nc3sc4c(N(CCO)CCO)ncnc4c3cc2CO1` the nuclei count was 82.1% and the inhibition was 7.7% (inactive). With `COC(=O)c1ccc(CN(C(C)=O)c2ccccc2)o1` the inhibition was -113% (inactive) and the nuclei count was 141%. With `O=C(c1ccc(=O)oc1)N1CCN(C(c2ccccc2)c2ccccc2)CC1` the inhibition was -22.1% (inactive) and the nuclei count was 168%. With `Cc1ccc(-n2c(SCC(=O)NCc3ccco3)nc3nc4c(cc3c2=O)COC(C)(C)C4)cc1` the nuclei count was 176% and the inhibition was 9.1% (inactive). In the case of `Cc1cc(=O)[nH]c(COc2ccccc2)n1`, the nuclei count is reported as 162% and the inhibition is reported as -104% (inactive). For `N#Cc1nc(COc2ccccc2F)oc1NCCCn1ccnc1`, the inhibition was -87.7% (inactive) and the nuclei count was 136%. In the case of `COC(=O)c1ccc(C2/C(=C(\O)c3ccc4c(c3)OCCO4)C(=O)C(=O)N2CCCN(C)C)cc1` (stereo not given), the nuclei count is reported as 91.5% and the inhibition is reported as 1.3% (inactive). In the case of `COc1ccc(C(=O)c2oc3nc(C)cc(C)c3c2N)cc1`, the inhibition is reported as 7.4% (inactive) and the nuclei count is reported as 117%.
